Test results reported in PubChem BioAssay AID1159580 (chemical genetic matrix, 2015).
“And” between values parts separate entries of the source, which are not always exact repeats. Equal values may be shown once. The whole screen tested about 5,500 compounds, of which about 2,000 (36%) were called active. Another 18% or so got no clear call; they are omitted. Cut-off read from the data, not from the text of the source: active = normalized growth mostly below about 0.91 (no sharp cut-off); inconclusive = no clear call, values can overlap the other calls; inactive = mostly above about 0.92. This is one part of the list.

Test: chemical genetic growth profiling, strain panel (AID 1159580);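 note: tested at 20 µM; growth read once vehicle control cultures reached saturation at 30 °C; 1 = growth at the plate median or of vehicle wells; lower values mean less growth of the strain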
Details: S. cerevisiae deletion strains, growth OD

Measured: normalized growth

c1cncc(C2CCCCN2)c1 (configuration not stated)
inactive: locus YAL021C, strain ccr4, stronger effect = lower value 0.986 | locus YAL026C, strain drs2, stronger effect = lower value 0.999 | locus YAL030W, strain snc1, stronger effect = lower value 1 | locus YBL061C, strain skt5, stronger effect = lower value 0.995 | locus YBR009C, strain hhf1, stronger effect = lower value 0.995 | locus YBR021W, strain FUR4, stronger effect = lower value 1.02 | locus YBR023C, strain chs3, stronger effect = lower value 0.998 | locus YBR171W, strain sec66, stronger effect = lower value 0.985 | locus YBR229C, strain ROT2, stronger effect = lower value 1.02 | locus YBR231C, strain swc5, stronger effect = lower value 0.991 | locus YBR279W, strain paf1, stronger effect = lower value 0.99 | locus YCL011C, strain gbp2, stronger effect = lower value 0.997 | locus YCL016C, strain dcc1, stronger effect = lower value 0.996 | locus YCL029C, strain bik1, stronger effect = lower value 0.982 | locus YCL061C, strain MRC1, stronger effect = lower value 0.988 | locus YCL069W, strain vba3, stronger effect = lower value 0.993 | locus YCR088W, strain abp1, stronger effect = lower value 0.993 | locus YDL005C, strain med2, stronger effect = lower value 0.997 | locus YDL035C, strain GPR1, stronger effect = lower value 1.04 | locus YDL040C, strain nat1, stronger effect = lower value 0.992 | locus YDL074C, strain BRE1, stronger effect = lower value 1.01 | locus YDL101C, strain DUN1, stronger effect = lower value 1.01 | locus YDL185W, strain tfp1, stronger effect = lower value 1 | locus YDL192W, strain arf1, stronger effect = lower value 0.998 | locus YDR001C, strain nth1, stronger effect = lower value 0.991 | locus YDR069C, strain doa4, stronger effect = lower value 0.988 | locus YDR101C, strain arx1, stronger effect = lower value 0.971 | locus YDR137W, strain rgp1, stronger effect = lower value 0.996 | locus YDR159W, strain sac3, stronger effect = lower value 0.979 | locus YDR162C, strain NBP2, stronger effect = lower value 1 | locus YDR195W, strain ref2 0.98 | locus YDR297W, strain sur2, stronger effect = lower value 0.986 | locus YDR318W, strain mcm21, stronger effect = lower value 1.01 | locus YDR334W, strain swr1, stronger effect = lower value 0.99 | locus YDR335W, strain msn5, stronger effect = lower value 0.994 | locus YDR388W, stronger effect = lower value 0.996 | locus YDR392W, strain spt3, stronger effect = lower value 0.99 | locus YDR502C, strain sam2, stronger effect = lower value 0.995 | locus YEL003W, strain gim4, stronger effect = lower value 1.01 | locus YEL037C, strain rad23, stronger effect = lower value 0.999 | locus YEL061C, strain CIN8 (second series), stronger effect = lower value 0.992 | locus YEL061C, strain CIN8, stronger effect = lower value 0.999 | locus YER015W, strain faa2, stronger effect = lower value 0.997 | locus YER016W, strain bim1, stronger effect = lower value 0.995 | locus YER110C, stronger effect = lower value 0.98 | locus YER111C, strain swi4, stronger effect = lower value 0.989 | locus YER155C, strain BEM2 (second series), stronger effect = lower value 0.996 | locus YER155C, strain BEM2, stronger effect = lower value 1.01 | locus YER167W, strain BCK2, stronger effect = lower value 0.993 | locus YFR010W, strain ubp6, stronger effect = lower value 0.989 | locus YGL078C, strain dbp3, stronger effect = lower value 1 | locus YGL086W, strain mad1, stronger effect = lower value 0.978 | locus YGL167C, strain pmr1, stronger effect = lower value 0.989 | locus YGL173C, strain kem1, stronger effect = lower value 0.984 | locus YGL227W, strain vid30, stronger effect = lower value 0.983 | locus YGL240W, strain doc1, stronger effect = lower value 0.981 | locus YGL248W, strain PDE1, stronger effect = lower value 1.03 | locus YGL253W, strain hxk2, stronger effect = lower value 0.986 | locus YGR078C, strain PAC10, stronger effect = lower value 1.01 | locus YGR135W, strain pre9, stronger effect = lower value 0.999 | locus YGR252W, strain gcn5, stronger effect = lower value 0.969 | locus YHR013C, strain ard1, stronger effect = lower value 1 | locus YHR027C, strain rpn1, stronger effect = lower value 0.985 | locus YHR030C, strain SLT2, stronger effect = lower value 1.01 and 1.02 | locus YHR079C, strain IRE1 (second series), stronger effect = lower value 0.998 | locus YHR079C, strain IRE1, stronger effect = lower value 1 | locus YHR094C, strain hxt1, stronger effect = lower value 0.996 | locus YHR129C, strain ARP1, stronger effect = lower value 1 | locus YHR142W, strain chs7, stronger effect = lower value 0.985 | locus YHR200W, strain rpn10, stronger effect = lower value 0.999 | locus YIL066C, strain RNR3, stronger effect = lower value 1.01 | locus YIL073C, strain SPO22, stronger effect = lower value 0.996 | locus YIL125W, strain kgd1, stronger effect = lower value 0.986 | locus YIR030C, strain dcg1, stronger effect = lower value 0.988 | locus YJL092W, strain hpr5, stronger effect = lower value 0.995 | locus YJL095W, strain BCK1 (second series), stronger effect = lower value 1.01 | locus YJL095W, strain BCK1, stronger effect = lower value 1.05 and 0.994 | locus YJL115W, strain asf1, stronger effect = lower value 0.986 | locus YJL129C, strain trk1, stronger effect = lower value 0.999 | locus YJL134W, strain LCB3, stronger effect = lower value 1.01 | locus YJL154C, strain vps35, stronger effect = lower value 0.991 | locus YJL164C, strain tpk1, stronger effect = lower value 0.998 | locus YJL166W, strain qcr8, stronger effect = lower value 0.993 | locus YJL168C, strain set2, stronger effect = lower value 0.995 | locus YJL187C, strain SWE1 (second series), stronger effect = lower value 1.03 | locus YJL187C, strain SWE1, stronger effect = lower value 1.01 | locus YJR043C, strain POL32, stronger effect = lower value 1.02
